Hit rate of the full screen: of about 38,000 compounds, about 1,200 (3.2%) showed an effect of 50% or more. The median lay at about -58%. The full list was thinned out, with strong results kept by preference.
Each molecule was assayed on Plasmodium falciparum (assay: Calibr Malaria Delayed Death Assay SOP). Details: concentration 4.99e-06 (unit not given; other assays of the set use mol/L).
Type: functional, organism-based
Parameters: scale not given: in the data most compounds retested in dose-response had high values
For `Cc1cc(NC(=O)Cc2ccc3c(c2)OCO3)n(C)n1`, the “Percent Effect” value was -77.02%.
With `O=C(O)C(F)(F)F.O=S(=O)(C1CC1)N1CCO[C@H]2[C@H](Oc3cccnc3)CC[C@@H]21` the “Percent Effect” value was -58.06%.
With `CC(C#N)CSc1ccccc1NCC(=O)NC(C1CC1)C1CC1` (stereo unspecified) the “Percent Effect” value was 54.59%.
In the case of `CC(C)Oc1cccc(CN2CCC(C(C)N3CCOCC3)CC2)c1` (stereo unspecified), the “Percent Effect” value is reported as 55.35%.
In the case of `Cc1ccc(C(O)CNC(=O)NCc2c(C)cc(C)[nH]c2=O)cc1` (stereo unspecified), the “Percent Effect” value is reported as -76.06%.
For `COc1ccccc1-c1ncc(CN2CCCC(CCC(N)=O)C2)s1` (stereo unspecified), the “Percent Effect” value was -45.2%.
In the case of `Cc1ccc(C2CN(CCCC#N)CCO2)c(C)c1` (stereo unspecified), the “Percent Effect” value is reported as -121.1%.
`O=C(CCc1ccccn1)NC1CCCN(C2Cc3ccccc3C2)C1` (stereo unspecified) was tested, and the “Percent Effect” value was 9.867%.
With `O=C(CCCn1cnc2ccccc2c1=O)Nc1nc[nH]n1` the “Percent Effect” value was -6.042%.
For `COc1ccccc1CC(=O)N1CC[C@H](O)[C@]2(CCCO2)C1`, the “Percent Effect” value was -156.8%.
In the case of `Cn1cc(CN2CCCC23CCN(c2nc4ccccc4s2)CC3)cn1`, the “Percent Effect” value is reported as 50.94%.
In the case of `O=C(O)C(F)(F)F.O=C(c1ccoc1)N1CCOC2(COCCN(CC3CC3)C2)C1` (stereo unspecified), the “Percent Effect” value is reported as -22.12%.
`O=C(NCc1ccccn1)[C@H]1COC[C@H]2CN(CC3CC3)C[C@H]21.O=C(O)C(F)(F)F.O=C(O)C(F)(F)F` was tested, and the “Percent Effect” value was -42.42%.
`Cc1cc(C)n(CC2CN(CC3CCCC3)CCO2)n1` (stereo unspecified) was tested, and the “Percent Effect” value was -35.36%.
With `CC(=O)Nc1ccc(CNCC(O)c2ccc(C)cc2)cc1` (stereo unspecified) the “Percent Effect” value was -93.75%.
`CCCNC(=O)c1cc2c(s1)CCN2C(=O)c1ccccc1` was tested, and the “Percent Effect” value was -140.9%.
With `O[C@H]1[C@H](n2cc(CN3CCCC3)nn2)c2ccccc2C12CCNCC2` the “Percent Effect” value was 62.81%.
With `CCCOC1CCCN(c2nc(COC)nc3c2cnn3C)C1` (stereo unspecified) the “Percent Effect” value was -157.4%.
In the case of `COCCN(CC1CCCN(C2Cc3ccccc3C2)C1)C(=O)COC` (stereo unspecified), the “Percent Effect” value is reported as 37.76%.
With `CC(C)NC(=O)N1CCC2(CC(=O)N(c3cccc(F)c3)C2)C1` (stereo unspecified) the “Percent Effect” value was -10.77%.
In the case of `CN(C)Cc1ccccc1CN(C)c1ncnc2[nH]ccc12`, the “Percent Effect” value is reported as 27.74%.
For `Cc1cnn(CC(C)NCc2nc(-c3cccs3)no2)c1` (stereo unspecified), the “Percent Effect” value was -78.64%.
In the case of `Cc1nnc(NC(=O)CN2CCCC(Cn3cncn3)C2)s1` (stereo unspecified), the “Percent Effect” value is reported as -101.2%.
`O=C(NC1CCCN(CCCc2ccccc2)C1)c1ccncc1` (stereo unspecified) was tested, and the “Percent Effect” value was -32.27%.
`O=C(NCC1CCN(CCc2ccccc2)C1)c1cc(Cl)c[nH]1` (stereo unspecified) was tested, and the “Percent Effect” value was 64.57%.
In the case of `CCc1cc(N2CCC(Nc3ccc(Cl)cn3)CC2)ncn1`, the “Percent Effect” value is reported as -58.54%.
`Cc1ccc(S(=O)(=O)NCC2CNCCOC2)cc1Cl` (stereo unspecified) was tested, and the “Percent Effect” value was 47.92%.
For `CCOCCN1CCN([C@@H]2c3ccccc3C3(CCNCC3)[C@H]2O)CC1`, the “Percent Effect” value was -70.37%.
In the case of `Cc1cccc(N2CCN(C(=O)CNCCn3cc(C)cn3)CC2)c1`, the “Percent Effect” value is reported as -74.29%.
In the case of `CC(C)NC(=O)c1cc2c(s1)CCN2c1ncccn1`, the “Percent Effect” value is reported as -26.36%.
For `Cc1csc(CN(C)C(C)C(=O)N2CCc3ccccc3C2)n1` (stereo unspecified), the “Percent Effect” value was -122.6%.
For `O=C(CCc1nc2ccccc2[nH]1)Nc1ccc2c(c1)OCC(=O)N2`, the “Percent Effect” value was -185.4%.
In the case of `CCOc1cccc(CNc2ccccc2C(=O)OC)c1O`, the “Percent Effect” value is reported as -51.83%.
For `O=C(c1cccnc1)N1CC(S(=O)(=O)c2ccc(Cl)cc2)C1`, the “Percent Effect” value was -41.36%.
With `O=C(Cn1ccc2ccc(F)cc21)NC[C@@H]1CCCN2CCCC[C@H]12` the “Percent Effect” value was 36.3%.
`CC(=O)NC1CCN(c2nc(N)nc3c2CCCC3)C1` (stereo unspecified) was tested, and the “Percent Effect” value was -119.8%.
For `COc1c(C)cnc(CN2CCC(N(C)C(C)C(N)=O)CC2)c1C` (stereo unspecified), the “Percent Effect” value was 77.51%.
`Cc1nc(CN2CCC(N(C)Cc3noc(C4CC4)n3)C2)oc1C` (stereo unspecified) was tested, and the “Percent Effect” value was -157.8%.
In the case of `CCC(=O)N1CC[C@H]2[C@H](C[C@@H](Cn3cccn3)N2c2nccs2)C1.O=C(O)C(F)(F)F.O=C(O)C(F)(F)F`, the “Percent Effect” value is reported as -17.69%.
For `CN(C)c1ccnc(N2CCC(NCCOc3ccccc3)CC2)n1`, the “Percent Effect” value was 59.77%.
In the case of `OCCOc1ccccc1CN1CCCC(O)(CO)C1` (stereo unspecified), the “Percent Effect” value is reported as -48.41%.
`CN(C)CCN(Cc1ccc(Cl)cc1)C(=O)c1cnccn1` was tested, and the “Percent Effect” value was 32.67%.
`CO[C@@H]1CCN(Cc2cccs2)[C@@H]2CN(Cc3ccncc3)C[C@@H]21.O=C(O)C(F)(F)F.O=C(O)C(F)(F)F.O=C(O)C(F)(F)F` was tested, and the “Percent Effect” value was 52.08%.
For `CC(C)Nc1nc2c(s1)C(=O)CN(C(=O)NCc1ccccc1)C2`, the “Percent Effect” value was -132.7%.
With `CSc1ccc(CNC2(c3ccc(F)cc3)CCOCC2)cc1` the “Percent Effect” value was 28.49%.
With `Cc1nc(-c2cccc(N3CCC(N4CCCC(C#N)C4)CC3)c2)cs1` (stereo unspecified) the “Percent Effect” value was -24.98%.
For `CC1CCN(C(=O)C2CCN(c3ccc(Cl)cc3C#N)CC2)CC1`, the “Percent Effect” value was 59.54%.
`CC(=O)N(C)CC(=O)NCC1(c2cccc(C)c2)CCCC1` was tested, and the “Percent Effect” value was -51.91%.
For `N#CCCN(Cc1cccnc1)C(=O)c1ccn(-c2ccccc2)n1`, the “Percent Effect” value was -29.34%.
With `O=C(C1CCC2(CCN(Cc3cccnc3)CC2)CO1)N1CCCC1.O=C(O)C(F)(F)F.O=C(O)C(F)(F)F` (stereo unspecified) the “Percent Effect” value was -51.34%.
`CC/C=C(\C)CN1CCC(CNC(=O)c2ccc(=O)[nH]c2)CC1` was tested, and the “Percent Effect” value was -93.37%.
In the case of `CC(C)c1nn(C)c(N2CCOCC2)c1CNCc1cscn1`, the “Percent Effect” value is reported as -74.61%.
`Cc1noc(CN(C)CC2CCCN(CCc3ccc(Cl)cc3)C2)n1` (stereo unspecified) was tested, and the “Percent Effect” value was -81.63%.
In the case of `COc1ccc(C(C)NCc2c[nH]nc2C)cc1Br.Cl` (stereo unspecified), the “Percent Effect” value is reported as 17.2%.
For `CCn1ccc(-c2cc(C(=O)O)n3ncc(Cl)c3n2)n1`, the “Percent Effect” value was -63.4%.
`CCN1CCn2cc(CNC(=O)c3cnn(C)c3)nc2C1.O=C(O)C(F)(F)F.O=C(O)C(F)(F)F` was tested, and the “Percent Effect” value was -97.9%.

Reference: ChEMBL document CHEMBL3988442, “University of Dundee, Small-Polar-MMV Screening Library” (2021)
